The values below come from PubChem BioAssay (NCATS).

Holding throughout (test): Cytotoxic Profiling of Annotated Libraries Using Quantitative High-Throughput Screening (AID 1296008); further: nearly all actives have a fitted effect of over 60% in size
Holding throughout (conditions): Five cell lines viability, CellTiter-Glo ATP luminescence, 48-72 h; max response: stronger effect = lower value
In general terms: In ATP-based viability assays light output follows the ATP content of the culture.

Test [1] deals with CRL-7250. An outline of the steps: (§1)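 Compounds were pin-transferred onto cells and incubated 48 or 72 hr at 37 degree Celsius, 95% humidity. CellTiter-Glo was added, plates sat 10 min at room temperature, then ATP-coupled luminescence was imaged as the viability read-out.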
Test [2] relates to HEK293. An outline of the steps: as §1
Test [3] relates to HaCat. An outline of the steps:
as §1

The test system of test [4] is KB-3-1. An outline of the steps: as §1
Test [5] deals with NIH3T3. An outline of the steps: as §1

Several values for one entry are separate records, joined by “and”; a condition that tells them apart may be missing. Equal values may be shown once. Inconclusive results are not listed. Values without a mark were called inactive. Activity calls are given as the source filed them. The call rests on the fitted dose curve; in most records, active means well fitted inhibition curve with a large enough effect; inconclusive means small, poorly fitted or top-dose-only effect; inactive means flat fitted curve, though single readings scatter. Where a SMILES comes first, the peptide text is derived from it. The star is where a group is joined. AFC = O=c1cc(C(F)(F)F)c2ccc(N*)cc2o1
On the % scale 0 is the no-effect control and ±100 the full control effect; potency means the concentration at half of the fitted maximal effect.

As for `CC1CC(O)C2(C)C(C(=O)O)=CCCC2C1(C)CCc1ccoc1` (stereo not given), the max response is 0.739% in test [1] and -2.92% in test [5]. Besides, the call in test [2], in test [3] and in test [4] was inactive.

As to `CC1OC(OC2C(C)OC(OC3C(OC(=O)/C=C/c4ccc(O)cc4)C(CO)OC(OC4(COC(=O)/C=C/c5ccc(O)cc5)OC(CO)C(O)C4O)C3OC3OCC(O)(CO)C3O)C(O)C2O)C(O)C(O)C1O` (stereo not given), the max response in test [1] was -0.0903%; in test [4], 4.29%. The outcome in test [2], in test [3] and in test [5] was inactive.

Consider `CNC(=O)COC(=O)NCCC1CCN(c2cccc(C)n2)CC1`, for which the values for the max response in test [1], in test [4] and in test [5] were -5.78%, 9.28% and -5.35%, respectively. In addition, the call in test [2] and in test [3] was inactive.

`CN(C)C/C=C/C(=O)Nc1ccc(C(=O)Nc2cccc(Nc3ncc(Cl)c(-c4c[nH]c5ccccc45)n3)c2)cc1`: the Potency in test [1] was 164 nM (active) and 263 nM (active); in test [2], 186 nM (active); in test [3] it was 1.84 µM (active) and 1.05 µM (active); in test [4], 184 nM (active); in test [5] it was 1.16 µM (active) and 2.09 µM (active).

In the case of `OCCc1ccc(O[C@@H]2O[C@H](CO)[C@@H](O)[C@H](O)[C@H]2O)c(O)c1`, the max response in test [1] is 1.68%; in test [5], -4.15%. For the same compound, the outcome in test [2], in test [3] and in test [4] was inactive.

With `COC(=O)C1=CO[C@@H](O[C@@H]2O[C@H](COC(=O)/C=C/c3cc(OC)c(O)c(OC)c3)[C@@H](O)[C@H](O)[C@H]2O)[C@@H]2C(CO)=CC[C@H]12`, the max response in test [1] is -6.59%; in test [4] it was 1.62%; in test [5] it was 0.53%. In addition, the result in test [2] and in test [3] was inactive.

`CC(=O)N[C@@H](CC(C)C)C(=O)N[C@@H](CCC(=O)O)C(=O)N[C@@H](CCC(=O)O)C(=O)N[C@@H](CC(=O)O)C(=O)Nc1ccc2c(C(F)(F)F)cc(=O)oc2c1` (Ac-LEED-{AFC}): the max response in test [1] was -4.37%; in test [3] it was -31%; in test [4], 0.179%; in test [5], 1.1%. Moreover, the result in test [2] was inactive.

Take `C/C=C/C1=CC2=C(CO1)C(=O)[C@](C)(O)[C@H](OC(=O)c1c(O)cc(OC)c(O)c1C)C2`: in test [1], the max response was 2.48%. The call in test [2], in test [3], in test [4] and in test [5] was inactive.

In the case of `C[C@H]1C[C@H]2[C@@H]3CCC4=CC(=O)C=C[C@]4(C)[C@@]3(F)[C@@H](O)C[C@]2(C)[C@@]1(O)C(=O)COP(=O)(O)O`, in test [1], the max response was 2.73%. Besides, the compound was called inactive in test [2], in test [3], in test [4] and in test [5].

Turning to `COC(=O)[C@@H]1C2CC3c4[nH]c5ccccc5c4CCN3CC2CC[C@@H]1O` (stereo not given in full), the outcome in test [1], in test [2] and in test [5] was inactive. The values for the max response in test [3] and in test [4] were -0.215% and 6.91%, respectively.

Consider `C=C1C(=O)OC2CC(C)=C(C(C)CCCO[C@@H]3O[C@H](CO)[C@@H](O)[C@H](O)[C@H]3O)C(O)C12` (stereo not given in full), for which the max response in test [1] is -0.682%. Besides, the outcome in test [2], in test [3], in test [4] and in test [5] was inactive.

Regarding `O=C(CCO[C@@H]1O[C@H](CO)[C@@H](O)[C@H](O)[C@H]1O)c1ccc(O)cc1`, the values for the max response in test [1], in test [3] and in test [5] were 3.35%, -12% and -1.69%, respectively. For the same compound, the outcome in test [2] and in test [4] was inactive.

As for `CC12CCC3C(C)(C)C(O)CCC3(C)C1Cc1c(oc(C(=O)O)cc1=O)O2` (stereo not given), the compound was classed as inactive in test [1], in test [2], in test [3] and in test [4]. Also, in test [5], the max response was 1.94%.

Regarding `C=C1[C@@H]2CC[C@@]3(C)[C@H](c4ccoc4)OC(=O)C[C@]13O[C@H]1CC(=O)C(C)(C)[C@H](CC(=O)OC)[C@]12C`, the max response in test [1] was -0.448%; in test [4], -1.94%. Besides, the compound was classed as inactive in test [2], in test [3] and in test [5].

Consider `C[C@@H](O)[C@H](N)C(=O)N1CCC[C@H]1C(=O)N1CCC[C@H]1C(=O)N[C@H](C(N)=O)[C@@H](C)O` (H-TPPT-NH2), for which the compound was called inactive in test [1], in test [2], in test [3], in test [4] and in test [5].

Take `CC1CCC2(C)C(CC(O)C(O)C23CO3)C1(C)CCC1=CC(=O)OC1O` (stereo not given): the values for the max response in test [1], in test [4] and in test [5] were -22%, 4.04% and 3.09%, respectively. Moreover, the call in test [2] was inactive. For the same compound, the outcome in test [3] was “inactive; activator”.

`CC(C)NC[C@H](O)COc1ccc(CCOCC2CC2)cc1`: the max response in test [1] is -3.5%. The compound was called inactive in test [2], in test [3], in test [4] and in test [5].

For `COC(=O)C1=COC(O[C@@H]2O[C@H](CO)[C@@H](O)[C@H](O)[C@H]2O)/C(=C\COC(=O)c2ccc(OC3OC(CO)C(O)C(O)C3O)c(OC)c2)C1CC(=O)OCCc1ccc(O)cc1` (stereo not given in full), the max response in test [1] was -6.94%; in test [5] it was 1.16%. For the same compound, the result in test [2], in test [3] and in test [4] was inactive.
